Assay results from PubChem BioAssay (EPA / NIEHS).
Several values for one entry are separate records, joined by “and”; a condition that tells them apart may be missing. Identical values can stand only once. Results filed as inconclusive are left out. Activity calls are given as the source filed them. How the source made its calls, unless noted: active means hit-call score of the fitted dose curve at least 0.9, where 1 is the maximum; inactive means score below 0.9.

What was measured:
[1] = CCTE_Mundy_HCI_iCellGluta_NOG_NeuronCount: CCTE's Neurite Outgrowth Assay in iCellGluta cells for Neuron Count, Mundy Lab (AID 2284340; active means hit-call score of the fitted dose curve at least 0.9, where 1 is the maximum;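 further: cells fixed about 48 h after compound addition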)
In short: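 Neuron count read by automated high-content imaging of Hoechst 33342 and betaIII-tubulin/Alexa Fluor-488 labelling in human iPSC glutamatergic neurons. Activity fitted relative to DMSO.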

[2] = CCTE_Mundy_HCI_iCellGluta_NOG_NeuriteCount: CCTE's Neurite Outgrowth Assay in iCellGluta cells for Neurite Count, Mundy Lab (AID 2284342; active means hit-call score of the fitted dose curve at least 0.9, where 1 is the maximum;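 further: chemical exposure about 48 hours starting 2 hours after plating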)
[3] = system: SRY-box transcription factor 17 (SOX17) Protein Expression, Deisenroth Lab, SOX17 (gene 64321); test: CCTE_Deisenroth_DEVTOX-GLR_legacy_Sox17: (Legacy) CCTE's DevTox GLR-Endo Assay Evaluation of SRY-box transcription factor 17 (SOX17) Protein Expression, Deisenroth Lab (AID 2284341); settings: actives raise or lower the signal
In short: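 RUES2-GLR human pluripotent cells differentiated toward endoderm for 48 h, dosed twice at 24 h intervals (1 nM–200 uM, 10 points). Imaging gives % SOX17+ cells (intensity >5x BMAD above pluripotent control median); bidirectional fit versus 0.2% DMSO.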

[4] = system: SRY-box transcription factor 2 (SOX2) Protein Expression, Deisenroth Lab, SOX2 (gene 6657); test: CCTE_Deisenroth_DEVTOX-GLR_legacy_Sox2: (Legacy) CCTE's DevTox GLR-Endo Assay Evaluation of SRY-box transcription factor 2 (SOX2) Protein Expression, Deisenroth Lab (AID 2284346)
In short: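 RUES2-GLR human pluripotent cells seeded 24 h, then differentiated 48 h in defined media with two chemical doses 24 h apart (10-point, 1 nM–200 uM). Fixed, nuclear-stained, imaged; % Sox2+ cells (>5x BMAD over endoderm control median), DMSO-subtracted, fitted upward.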

[5] = system: SRY-box transcription factor 2 (SOX2) Protein Expression, Deisenroth Lab, SOX2 (gene 6657); test: CCTE_Deisenroth_DEVTOX-GLR_Endo_SOX2: CCTE's DevTox GLR-Endo Assay Evaluation of SRY-box transcription factor 2 (SOX2) Protein Expression, Deisenroth Lab (AID 2284412; active means hit-call score of the fitted dose curve at least 0.9, where 1 is the maximum)
In short: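 RUES2-GLR human pluripotent cells were seeded 24 h, then differentiated 48 h with two chemical exposures 24 h apart. Cells were fixed, nuclei stained and imaged by high-content microscopy. Endpoint is %SOX2+ cells over cell count, minus 0.2% DMSO control; 10-point series 1 nM–200 uM.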

[6] = system: SRY-box transcription factor 17 (SOX17) Protein Expression, Deisenroth Lab, SOX17 (gene 64321); test: CCTE_Deisenroth_DEVTOX-GLR_Endo_SOX17: CCTE's DevTox GLR-Endo Assay Evaluation of SRY-box transcription factor 17 (SOX17) Protein Expression, Deisenroth Lab (AID 2284413)
In short: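 Endpoint: % change in SOX17+ fraction (SOX17+ cells / cell count) vs 0.2% DMSO solvent control. RUES2-GLR reporter cells, 48 h endoderm differentiation, two doses at 24 h intervals, high-content fluorescence imaging, 5 fields/well.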

[7] = system: Brachyury (BRA) Protein Expression, TBXT (gene 6862); test: CCTE_Deisenroth_DEVTOX-GLR_Endo_BRA: CCTE's DevTox GLR-Endo Assay Evaluation of Brachyury (BRA) Protein Expression, Deisenroth Lab (AID 2284417)
In short: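 RUES2-GLR pluripotent cells differentiated 48 h with two chemical exposures 24 h apart, 10-point range 1 nM - 200 uM. Percentage of BRA+ cells per total count by high-content imaging, minus 0.2% DMSO control.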

[8] = CCTE_Padilla_ZF_Score.Craniofacial: CCTE's 144 Hour Post-fertilization zebrafish Assay Score for Craniofacial Malformation, Padilla Lab (AID 2284405)
In short: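 Wild-type zebrafish embryos (with chorions), one per well in 10% Hanks', were dosed at 6–8 hpf in sealed plates and kept at 26C. They were rinsed at 5 dpf. At 6 dpf two blinded assessors scored craniofacial malformations by brightfield stereomicroscopy.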

[9] = CCTE_Padilla_ZF_Score.Edema: CCTE's 144 Hour Post-fertilization zebrafish Assay Score for Edema Malformation, Padilla Lab (AID 2284406)
In short: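 Wild-type zebrafish embryos, one per well in Hanks' solution, dosed at 6-8 hpf, sealed and reared at 26C on a 14:10 h cycle; rinsed on 5 dpf. At 6 dpf, blinded assessors scored edema by stereomicroscopy.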

[10] = CCTE_Padilla_ZF_Score.Spine: CCTE's 144 Hour Post-fertilization zebrafish Assay Score for Spine Malformation, Padilla Lab (AID 2284407)
In short: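 Wild-type zebrafish embryos, one per well in Hanks' solution, dosed at 6–8 hpf in sealed plates at 26C, 14:10 h light:dark; rinsed at 5 dpf. Two blinded assessors scored spinal defects by stereomicroscopy at 6 dpf; fitted versus DMSO.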

[11] = CCTE_Padilla_ZF_Score.Swim_bladder: CCTE's 144 Hour Post-fertilization zebrafish Assay Score for Swim Bladder Malformation, Padilla Lab (AID 2284408)
In short: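 Wild-type zebrafish embryos, one per well in 10% Hanks', dosed at 6–8 hpf, sealed, reared at 26C and rinsed at 5 dpf. Blinded assessors scored uninflated swim bladder by stereomicroscopy at 6 dpf, relative to DMSO.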

[12] = CCTE_Padilla_ZF_Score.Position: CCTE's 144 Hour Post-fertilization zebrafish Assay Score for Position, Padilla Lab (AID 2284409)
In short: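 Wild-type zebrafish embryos (with chorions) exposed singly from 6–8 hpf in sealed wells of Hanks' solution at 26C, rinsed at 5 dpf. At 6 dpf, blinded assessors scored abnormal water-column position by brightfield stereomicroscopy, relative to DMSO.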

[13] = CCTE_Padilla_ZF_Score.Living: CCTE's 144 Hour Post-fertilization zebrafish Assay Score for Viability, Padilla Lab (AID 2284410);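 further: larval death at 6 dpf judged by absent heartbeat or coagulation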
In short: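 Wild-type zebrafish embryos were exposed singly from 6–8 hpf in sealed wells of Hanks' solution at 26C, then rinsed at 5 dpf. At 6 dpf, blinded assessors scored mortality (no heartbeat or coagulation) by stereomicroscopy, fitted against DMSO.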

[14] = CCTE_Padilla_ZF_Score.General: CCTE's 144 Hour Post-fertilization zebrafish Assay Score for General Malformation, Padilla Lab (AID 2284411)
In short: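 Wild-type zebrafish embryos were plated singly at 6-8 hpf in 10% Hanks' and exposed in sealed wells at 26C until rinsed on 5 dpf. At 6 dpf two blinded assessors scored mortality, hatching and malformations by stereomicroscopy; gain-of-signal versus DMSO.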

[15] = CCTE_Padilla_ZF_Score.Tail: CCTE's 144 Hour Post-fertilization zebrafish Assay Score for Tail Malformation, Padilla Lab (AID 2284414)
In short: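 Wild-type zebrafish embryos, one per well in 200 uL 10% Hanks', dosed at 6-8 hpf, sealed, and kept at 26 C on a 14:10 h light cycle. Chemical was rinsed out at 5 dpf. Blinded brightfield scoring of tail defects followed at 6 dpf.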

[16] = CCTE_Padilla_ZF_Score.Blood_pooling: CCTE's 144 Hour Post-fertilization zebrafish Assay Score for Blood Pooling, Padilla Lab (AID 2284415)
In short: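 Wild-type outbred zebrafish embryos, one per well in 10% Hanks', exposed from 6–8 hpf in sealed plates at 26C on 14:10 h light:dark, rinsed at 5 dpf. Blinded stereomicroscope scoring of blood pooling at 6 dpf; gain-of-signal versus DMSO.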

[17] = CCTE_Padilla_ZF_Score.Any: CCTE's 144 Hour Post-fertilization zebrafish Assay Score for Any Mortality or Malformation, Padilla Lab (AID 2284416)
In short: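 Wild-type zebrafish embryos with chorions, one per well in 10% Hanks' from 6–8 hpf, dosed in sealed plates at 26 C, 14:10 h light:dark; rinsed at 5 dpf; blinded scoring at 6 dpf for death or malformation, versus DMSO.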

[18] = VALA_TUBHUV_Agonist_TubuleLength: VALA Sciences human Umbilical Vein Endothelial Tubule Formation (TUBHUV) Agonism Assay (AID 2284337; active means hit-call score of the fitted dose curve at least 0.9, where 1 is the maximum)
In short: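 HUVEC co-cultured with fibroblasts (1:3) 3 days in 10 ng/ml VEGF, then 3 days with compound plus VEGF; 0.1 % DMSO neutral control. Fixed, nuclear and CD31 stained; tubule length by fluorescence imaging.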

[19] = VALA_TUBIPS_Agonist_CellCount: Viability Assessment in the VALA Sciences human iPS-derived Endothelial Tubule Formation (TUBIPS) Agonism Assay (AID 2284338; active means hit-call score of the fitted dose curve at least 0.9, where 1 is the maximum)
[20] = system: SERPINA7 (gene 6906); test: CCTE_GLTED_hTBG: CCTE's human Thyroxine-binding Globulin (TBG) Inhibition Assay, Great Lakes Toxicology and Ecology Division (GLTED) Lab (AID 2284343; active means hit-call score of the fitted dose curve at least 0.9, where 1 is the maximum;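 further: active chemicals lower fluorescence versus DMSO baseline by displacing probe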)
In short: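 Human TBG incubated 2 h with test chemical; displacement of ANSA probe read by fluorescence, 380 nm excitation/475 nm emission. Loss of signal relative to DMSO.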

Cc1cc(C(F)(C(F)(F)F)C(F)(F)F)ccc1NC(=O)c1cccc(I)c1C(=O)NC(C)(C)CS(C)(=O)=O
outcome [1]: inactive | outcome [2]: inactive

OC(Cc1ccccc1Cl)(Cn1[nH]cnc1=S)C1(Cl)CC1 (centres undefined)
AC50 [1]: 50 µM (active) | outcome [2]: inactive

NC(=O)c1ccc(N)nc1
AC50 [3]: 21 µM (active) | AC50 [4]: 52.9 µM (active) | AC50 [5]: 71.1 µM (active) | AC50 [6]: 21 µM (active) | AC50 [7]: 68.7 µM (active)

COC(F)(C(F)(F)C(F)(F)F)C(F)(C(F)(F)F)C(F)(F)F (centres undefined)
outcome [8]: inactive | outcome [9]: inactive | outcome [10]: inactive | outcome [11]: inactive | outcome [12]: inactive | outcome [13]: inactive | outcome [14]: inactive | outcome [15]: inactive | outcome [16]: inactive | outcome [17]: inactive

Nc1ncn[nH]1
outcome [18]: inactive | outcome [19]: inactive

O=C(NC(=O)c1c(F)cccc1F)Nc1cc(Cl)c(OC(F)(F)C(F)C(F)(F)F)cc1Cl (centres undefined)
AC50 [20]: 19.5 µM (active)

O=C(O)COc1cc(Cl)c(Cl)cc1Cl
AC50 [20]: 45.6 µM (active)

Oc1c(Br)cc(Br)cc1Br
AC50 [20]: 10.3 µM (active) | AC50 [14]: 2.31 µM (active)

CCCCCCCCCCCCc1cccc(S(=O)(=O)O)c1
AC50 [20]: 22.2 µM (active)

CC(C=O)Cc1ccc2c(c1)OCO2 (centres undefined)
outcome [14]: inactive

C=CCOC(F)(C(F)(F)F)C(F)(F)F
outcome [8]: inactive | outcome [9]: inactive | outcome [10]: inactive | outcome [11]: inactive | outcome [12]: inactive | outcome [13]: inactive | outcome [14]: inactive | outcome [15]: inactive | outcome [16]: inactive | outcome [17]: inactive

CC1(C)[C@H](C(=O)O[C@H](C#N)c2cccc(Oc3ccccc3)c2)[C@@H]1/C=C(\Cl)C(F)(F)F
outcome [1]: inactive | outcome [2]: inactive

Cc1cccc(OP(=O)(Oc2cccc(C)c2)Oc2cccc(C)c2)c1
outcome [14]: inactive

CCCCCCCCCCCCN(C)C
outcome [14]: inactive

Oc1cc(Cl)c(Cl)cc1Cl
AC50 [20]: 40.8 µM (active)

OC(Cc1ccccc1Cl)(Cn1cncn1)C1(Cl)CC1 (centres undefined)
outcome [14]: inactive

CCCCCCCCCCBr
outcome [14]: inactive

O=S1(=O)OC(c2cc(Br)c(O)c(Br)c2)(c2cc(Br)c(O)c(Br)c2)c2ccccc21
AC50 [20]: 7.4 µM (active)

O=S(=O)(c1ccc(Cl)cc1)c1cc(Cl)c(Cl)cc1Cl
AC50 [14]: 27.5 µM (active)

CCOCn1c(-c2ccc(Cl)cc2)c(C#N)c(Br)c1C(F)(F)F
AC50 [1]: 27.1 µM (active) | AC50 [2]: 21.3 µM (active) | AC50 [20]: 2.12 µM (active)

Cc1ccccc1OP(=O)(Oc1ccccc1)Oc1ccccc1
AC50 [14]: 2.78 µM (active)

CCOP(=O)(OCC)SCCSCC
outcome [14]: inactive

CCOC(=O)C(SP(=S)(OC)OC)c1ccccc1 (centres undefined)
AC50 [14]: 8.89 µM (active)

Cc1ccc2nc3sc(=O)sc3nc2c1
AC50 [14]: 0.563 µM (active)

Nc1c(Oc2ccccc2)cc(O)c2c1C(=O)c1ccccc1C2=O
AC50 [14]: 14 µM (active)

Nc1ccc(N)cc1
AC50 [20]: 20.3 µM (active)

O=S(=O)(F)C(F)(F)C(F)(F)C(F)(F)C(F)(F)F
outcome [8]: inactive | outcome [9]: inactive | outcome [10]: inactive | outcome [11]: inactive | outcome [12]: inactive | outcome [13]: inactive | outcome [14]: inactive | outcome [15]: inactive | outcome [16]: inactive | outcome [17]: inactive

CCCSP(=S)(OCC)Oc1ccc(SC)cc1 (centres undefined)
AC50 [20]: 1.52 µM (active)

CCN(CC)C(=O)C(Cl)=C(C)OP(=O)(OC)OC
outcome [14]: inactive

O=C1C=CC(=O)c2ccccc21
outcome [14]: inactive

CC(F)(F)CC(F)(F)F
outcome [8]: inactive | outcome [9]: inactive | outcome [10]: inactive | outcome [11]: inactive | outcome [12]: inactive | outcome [13]: inactive | outcome [14]: inactive | outcome [15]: inactive | outcome [16]: inactive | outcome [17]: inactive

CS(=O)(=O)c1ccc(C(=O)C2C(=O)CCCC2=O)c(Cl)c1COCC(F)(F)F
outcome [1]: inactive | AC50 [2]: 25.3 µM (active)

CCOP(=S)(OCC)O/N=C(\C#N)c1ccccc1
AC50 [20]: 20.6 µM (active)

CCCCCCCCCCCCOS(=O)(=O)O
AC50 [20]: 37.2 µM (active) and 56.4 µM (active)

Cc1ccccc1OP(=O)(Oc1ccccc1C)Oc1ccccc1C
AC50 [1]: 13.5 µM (active) | AC50 [2]: 12.5 µM (active)
